Holding throughout (conditions): mRNA level, 48 h; actives raise or lower the signal
Read-out in assay [1]: Fatty acid synthase (Homo sapiens) (UniProt P49327)
Description: LTEA_HepaRG_FASN: Life Technologies and Expression Analysis (LTEA) Assay for Fatty Acid Synthase (FASN) using HepaRG (AID 2283448). A digest of the protocol: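 Differentiated human HepaRG cells were exposed for 48 h in serum-free induction medium to eight half-log concentrations up to 100 uM in 0.5% DMSO, in duplicate. FASN mRNA was quantified by TaqMan qRT-PCR, normalized to ACTB/GAPDH/POLR2A, and fitted bidirectionally against DMSO.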

Read-out in assay [2]: Cyclin D2 (CCND2), CCND2 (gene 894)
Briefly: LTEA_HepaRG_CCND2: Life Technologies and Expression Analysis (LTEA) Assay for Cyclin D2 (CCND2) using HepaRG (AID 2283449).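 Note: CCND2 transcript measured by TaqMan qRT-PCR and normalised to three housekeeping genes.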 In a few lines: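 Chemicals in 0.5% DMSO, eight half-log concentrations from 100 uM top, were applied in duplicate for 48 h to human HepaRG cells in serum-free induction medium. CCND2 mRNA by TaqMan qRT-PCR, normalised to ACTB/GAPDH/POLR2A; bidirectional fit versus DMSO.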

Read-out in assay [3]: Cyclin Dependent Kinase Inhibitor 1A (CDKN1A), CDKN1A (gene 1026)
Description: LTEA_HepaRG_CDKN1A: Life Technologies and Expression Analysis (LTEA) Assay for Cyclin Dependent Kinase Inhibitor 1A (CDKN1A) using HepaRG (AID 2283450). In a few lines:
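Gain or loss of CDKN1A transcript is scored by bidirectional fitting against 0.5% DMSO vehicle. Human HepaRG cultures receive chemicals for 48 h across an 8-point series peaking at 100 uM; expression comes from qRT-PCR.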

Read-out in assay [4]: Cyclin D1 (CCND1), CCND1 (gene 595)
Briefly: LTEA_HepaRG_CCND1: Life Technologies and Expression Analysis (LTEA) Assay for Cyclin D1 (CCND1) using HepaRG (AID 2283451). In a few lines: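 Expression change is measured by qRT-PCR in HepaRG cells after 48 h treatment across eight concentrations topping at 100 uM, with duplicate wells and DMSO (0.5%) serving as baseline for bidirectional fitting.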

Read-out in assay [5]: catalase (CAT), CAT (gene 847)
Briefly: LTEA_HepaRG_CAT: Life Technologies and Expression Analysis (LTEA) Assay for catalase (CAT) using HepaRG (AID 2283452). In a few lines:
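HepaRG cells in serum-free induction medium, 0.5% DMSO vehicle, exposed 48 h in duplicate over 8 half-log concentrations from 100 uM. CAT mRNA measured by qRT-PCR, normalized to ACTB, GAPDH, POLR2A; bidirectional fit versus DMSO.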

Read-out in assay [6]: flavin-containing dimethylaniline monooxygenases 3 (FMO3), FMO3 (gene 2328)
Briefly: LTEA_HepaRG_FMO3: Life Technologies and Expression Analysis (LTEA) Assay for flavin-containing dimethylaniline monooxygenases 3 (FMO3) using HepaRG (AID 2283453). A digest of the protocol: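 HepaRG, 48 h exposure, 8-pt half-log series from 100 uM, 0.5% DMSO vehicle, duplicates; FMO3 transcript by Fluidigm TaqMan qRT-PCR, housekeeping-normalized; gain/loss fit vs DMSO.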

Read-out in assay [7]: Cytochrome P450 (CYP1A1), CYP1A1 (gene 1543)
Briefly: LTEA_HepaRG_CYP1A1: Life Technologies and Expression Analysis (LTEA) Assay for Cytochrome P450 (CYP1A1) using HepaRG (AID 2283454). In a few lines:
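Using HepaRG cultures with 0.5% DMSO as vehicle, eight-concentration exposures (max 100 uM) lasted 48 h. Transcript levels were measured by TaqMan qRT-PCR and normalized to ACTB, GAPDH and POLR2A.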

Read-out in assay [8]: CFLAR gene, CFLAR (gene 8837)
Briefly: LTEA_HepaRG_CFLAR: Life Technologies and Expression Analysis (LTEA) Assay for CFLAR gene using HepaRG (AID 2283455). A digest of the protocol: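 Differentiated HepaRG cells in serum-free induction medium were exposed 48 h in duplicate to eight half-log concentrations up to 100 uM in 0.5% DMSO; mRNA measured by TaqMan qRT-PCR, normalized to ACTB, GAPDH, POLR2A; bidirectional fitting versus DMSO.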

Read-out in assay [9]: Forkhead box O1 (FOXO1), FOXO1 (gene 2308)
Description: LTEA_HepaRG_FOXO1: Life Technologies and Expression Analysis (LTEA) Assay for Forkhead box O1 (FOXO1) using HepaRG (AID 2283456). A digest of the protocol: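 Differentiated HepaRG cells, in serum-free induction medium with 0.5% DMSO, exposed 48 h in duplicate to 8-point half-log series from 100 uM. FOXO1 mRNA measured by TaqMan qRT-PCR, normalized to ACTB, GAPDH, POLR2A; bidirectional fit versus DMSO.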

Read-out in assay [10]: growth arrest and DNA damage 45 (GADD45A), GADD45A (gene 1647)
Briefly: LTEA_HepaRG_GADD45A: Life Technologies and Expression Analysis (LTEA) Assay for growth arrest and DNA damage 45 (GADD45A) using HepaRG (AID 2283458). A digest of the protocol: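 Differentiated HepaRG cells were exposed in duplicate for 48 h in serum-free induction medium to 8-point half-log concentrations up to 100 uM in 0.5% DMSO. GADD45A mRNA was measured by TaqMan qRT-PCR, normalized to ACTB, GAPDH and POLR2A, with bidirectional fitting versus DMSO.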

Read-out in assay [11]: Forkhead box O3 (FOXO3), FOXO3 (gene 2309)
Description: LTEA_HepaRG_FOXO3: Life Technologies and Expression Analysis (LTEA) Assay for Forkhead box O3 (FOXO3) using HepaRG (AID 2283459). A digest of the protocol:
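Differentiated human HepaRG cells, 48 h post-plating, exposed in duplicate for 48 h in serum-free induction medium; 8-point half-log series from 100 uM in 0.5% DMSO. FOXO3 mRNA by TaqMan qRT-PCR, normalized to ACTB/GAPDH/POLR2A; bidirectional fit versus DMSO.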

Read-out in assay [12]: ABC Transporter (ABCB1), ABCB1 (gene 5243)
Briefly: LTEA_HepaRG_ABCB1: Life Technologies and Expression Analysis (LTEA) Assay for ABC Transporter (ABCB1) using HepaRG (AID 2283460). In a few lines:
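HepaRG cells exposed in duplicate for 48 h in serum-free induction medium to eight half-log concentrations up to 100 uM in 0.5% DMSO. ABCB1 mRNA quantified by qRT-PCR, normalised to ACTB, GAPDH and POLR2A; fitted bidirectionally versus DMSO.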

Read-out in assay [13]: growth arrest and DNA damage 45 (GADD45B), GADD45B (gene 4616)
Description: LTEA_HepaRG_GADD45B: Life Technologies and Expression Analysis (LTEA) Assay for growth arrest and DNA damage 45 (GADD45B) using HepaRG (AID 2283461). A digest of the protocol: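 Human HepaRG monolayers receive chemicals for 48 h at eight half-log concentrations, highest 100 uM, in 0.5% DMSO. Expression is measured by TaqMan qRT-PCR and normalized to ACTB, GAPDH and POLR2A.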

Read-out in assay [14]: ABC Transporter (ABCC3), ABCC3 (gene 8714)
Briefly: LTEA_HepaRG_ABCC3: Life Technologies and Expression Analysis (LTEA) Assay for ABC Transporter (ABCC3) using HepaRG (AID 2283462). A digest of the protocol: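 Transcriptional change of ABCC3 in HepaRG after 48 h treatment, determined by qRT-PCR normalized to endogenous controls. Concentrations spanned eight half-log steps to 100 uM in 0.5% DMSO.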

Read-out in assay [15]: ABC Transporter (ABCB11), ABCB11 (gene 8647)
Description: LTEA_HepaRG_ABCB11: Life Technologies and Expression Analysis (LTEA) Assay for ABC Transporter (ABCB11) using HepaRG (AID 2283463). In a few lines: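 Differentiated human HepaRG cells in serum-free induction medium, dosed in duplicate for 48 h. Eight-point half-log series from 100 uM in 0.5% DMSO; ABCB11 mRNA by qRT-PCR, normalized to ACTB, GAPDH, POLR2A, fitted bidirectionally versus DMSO.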

Read-out in assay [16]: ABC Transporter (ABCC2), ABCC2 (gene 1244)
Description: LTEA_HepaRG_ABCC2: Life Technologies and Expression Analysis (LTEA) Assay for ABC Transporter (ABCC2) using HepaRG (AID 2283464). In a few lines:
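After plating and 48 h culture, HepaRG medium is replaced with serum-free induction medium and chemicals are added (8 concentrations, max 100 uM, 0.5% DMSO) for 48 h. Total RNA then undergoes qRT-PCR for ABCC2 with housekeeping normalization.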

Read-out in assay [17]: Broad substrate specificity ATP-binding cassette transporter ABCG2 (Homo sapiens) (UniProt Q9UNQ0)
Briefly: LTEA_HepaRG_ABCG2: Life Technologies and Expression Analysis (LTEA) Assay for ABC Transporter (ABCG2) using HepaRG (AID 2283465). In a few lines:
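Differentiated HepaRG cells were exposed for 48 h in serum-free induction medium to 8 half-log concentrations, top 100 uM, in 0.5% DMSO. ABCG2 mRNA was measured by qRT-PCR, normalized to ACTB, GAPDH and POLR2A, with bidirectional fitting versus DMSO.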

Read-out in assay [18]: ATP-citrate lyase (ACLY), ACLY (gene 47)
Briefly: LTEA_HepaRG_ACLY: Life Technologies and Expression Analysis (LTEA) Assay for ATP-citrate lyase (ACLY) using HepaRG (AID 2283466). In a few lines: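 Differentiated HepaRG cells exposed 48 h in serum-free induction medium to eight half-log concentrations up to 100 uM in 0.5% DMSO, duplicates. Transcript measured by Fluidigm TaqMan qRT-PCR, normalized to ACTB, GAPDH, POLR2A; bidirectional fit versus DMSO.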

Read-out in assay [19]: Peroxisomal acyl-coenzyme A oxidase 1 (ACOX1) gene, ACOX1 (gene 51)
Description: LTEA_HepaRG_ACOX1: Life Technologies and Expression Analysis (LTEA) Assay for Peroxisomal acyl-coenzyme A oxidase 1 (ACOX1) gene using HepaRG (AID 2283467). A digest of the protocol: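 HepaRG cells, plated 48 h then switched to serum-free induction medium, were exposed in duplicate for 48 h to 8-point half-log concentrations up to 100 uM in 0.5% DMSO. ACOX1 mRNA was measured by qRT-PCR, normalized to ACTB/GAPDH/POLR2A, and fitted bidirectionally versus DMSO.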

Activity calls are given as the source filed them. Rule for the calls: active = hit-call score of the fitted dose curve at least 0.9, where 1 is the maximum; inactive = score below 0.9.

Sequence of Fatty acid synthase (Homo sapiens) (P49327 whole entry, looked up): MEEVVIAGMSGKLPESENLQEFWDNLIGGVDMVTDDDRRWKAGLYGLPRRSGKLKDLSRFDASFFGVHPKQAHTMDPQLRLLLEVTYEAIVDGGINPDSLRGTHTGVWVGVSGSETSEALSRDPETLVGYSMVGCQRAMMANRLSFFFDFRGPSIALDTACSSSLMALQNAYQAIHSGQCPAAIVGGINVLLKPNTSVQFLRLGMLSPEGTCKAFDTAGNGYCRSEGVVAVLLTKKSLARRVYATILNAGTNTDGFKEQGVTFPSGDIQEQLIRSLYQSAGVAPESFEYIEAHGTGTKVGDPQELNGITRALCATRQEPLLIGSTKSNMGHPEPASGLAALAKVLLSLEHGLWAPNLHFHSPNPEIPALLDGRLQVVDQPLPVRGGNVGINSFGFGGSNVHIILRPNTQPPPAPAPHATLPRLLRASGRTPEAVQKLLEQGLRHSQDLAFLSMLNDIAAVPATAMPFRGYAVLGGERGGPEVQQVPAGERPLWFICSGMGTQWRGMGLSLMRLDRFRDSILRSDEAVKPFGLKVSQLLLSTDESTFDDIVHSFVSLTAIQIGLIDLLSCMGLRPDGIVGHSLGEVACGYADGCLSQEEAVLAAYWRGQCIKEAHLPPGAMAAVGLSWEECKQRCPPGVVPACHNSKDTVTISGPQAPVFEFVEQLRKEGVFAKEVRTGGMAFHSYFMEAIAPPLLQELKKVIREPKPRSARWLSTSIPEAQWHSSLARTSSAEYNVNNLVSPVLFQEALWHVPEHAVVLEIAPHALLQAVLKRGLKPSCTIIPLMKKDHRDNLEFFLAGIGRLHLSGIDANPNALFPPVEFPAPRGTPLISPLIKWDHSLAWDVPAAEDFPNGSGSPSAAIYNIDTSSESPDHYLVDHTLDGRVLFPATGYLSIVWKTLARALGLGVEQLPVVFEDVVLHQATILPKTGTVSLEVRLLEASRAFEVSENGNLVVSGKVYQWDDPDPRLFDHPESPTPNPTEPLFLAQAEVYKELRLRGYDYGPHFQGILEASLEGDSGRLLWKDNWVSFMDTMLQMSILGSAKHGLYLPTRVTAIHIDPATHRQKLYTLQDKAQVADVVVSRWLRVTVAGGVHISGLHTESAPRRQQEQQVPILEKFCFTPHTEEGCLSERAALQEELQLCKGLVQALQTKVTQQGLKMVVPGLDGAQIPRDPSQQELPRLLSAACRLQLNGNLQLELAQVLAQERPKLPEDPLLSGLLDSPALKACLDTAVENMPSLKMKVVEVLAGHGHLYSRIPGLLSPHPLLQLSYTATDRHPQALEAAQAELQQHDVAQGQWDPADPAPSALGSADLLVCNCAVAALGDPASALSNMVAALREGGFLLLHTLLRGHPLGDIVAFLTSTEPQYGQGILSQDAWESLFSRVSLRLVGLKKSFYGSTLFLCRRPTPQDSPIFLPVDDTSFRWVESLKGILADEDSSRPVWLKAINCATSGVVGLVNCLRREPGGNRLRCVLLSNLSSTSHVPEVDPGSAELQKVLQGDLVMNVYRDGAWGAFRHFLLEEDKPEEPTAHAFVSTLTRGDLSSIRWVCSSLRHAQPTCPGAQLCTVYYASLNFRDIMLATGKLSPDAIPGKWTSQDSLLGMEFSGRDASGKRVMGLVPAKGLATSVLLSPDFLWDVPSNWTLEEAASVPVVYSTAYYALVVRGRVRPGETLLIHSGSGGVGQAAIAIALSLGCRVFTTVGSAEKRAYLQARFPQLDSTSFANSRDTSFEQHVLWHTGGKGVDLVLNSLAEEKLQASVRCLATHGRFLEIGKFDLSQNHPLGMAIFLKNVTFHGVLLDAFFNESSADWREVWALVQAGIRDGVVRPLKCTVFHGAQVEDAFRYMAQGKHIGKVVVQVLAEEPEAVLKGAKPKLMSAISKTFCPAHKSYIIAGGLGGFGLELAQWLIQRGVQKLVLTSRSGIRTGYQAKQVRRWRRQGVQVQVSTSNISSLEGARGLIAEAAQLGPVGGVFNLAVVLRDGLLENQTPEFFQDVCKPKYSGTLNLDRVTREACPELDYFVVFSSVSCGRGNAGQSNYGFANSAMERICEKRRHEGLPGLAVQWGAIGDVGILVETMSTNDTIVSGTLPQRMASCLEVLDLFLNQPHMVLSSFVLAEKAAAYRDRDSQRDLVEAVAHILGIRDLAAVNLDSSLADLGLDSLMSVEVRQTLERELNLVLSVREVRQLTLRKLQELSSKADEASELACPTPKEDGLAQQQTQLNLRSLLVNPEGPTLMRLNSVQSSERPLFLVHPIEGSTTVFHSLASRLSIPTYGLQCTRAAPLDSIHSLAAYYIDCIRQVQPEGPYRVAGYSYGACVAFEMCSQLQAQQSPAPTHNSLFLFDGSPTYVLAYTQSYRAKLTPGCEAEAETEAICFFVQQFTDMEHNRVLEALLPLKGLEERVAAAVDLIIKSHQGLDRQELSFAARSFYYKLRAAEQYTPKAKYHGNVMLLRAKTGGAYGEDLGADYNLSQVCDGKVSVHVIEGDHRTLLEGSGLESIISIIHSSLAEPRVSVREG
Sequence of Broad substrate specificity ATP-binding cassette transporter ABCG2 (Homo sapiens) (Q9UNQ0 whole entry, looked up): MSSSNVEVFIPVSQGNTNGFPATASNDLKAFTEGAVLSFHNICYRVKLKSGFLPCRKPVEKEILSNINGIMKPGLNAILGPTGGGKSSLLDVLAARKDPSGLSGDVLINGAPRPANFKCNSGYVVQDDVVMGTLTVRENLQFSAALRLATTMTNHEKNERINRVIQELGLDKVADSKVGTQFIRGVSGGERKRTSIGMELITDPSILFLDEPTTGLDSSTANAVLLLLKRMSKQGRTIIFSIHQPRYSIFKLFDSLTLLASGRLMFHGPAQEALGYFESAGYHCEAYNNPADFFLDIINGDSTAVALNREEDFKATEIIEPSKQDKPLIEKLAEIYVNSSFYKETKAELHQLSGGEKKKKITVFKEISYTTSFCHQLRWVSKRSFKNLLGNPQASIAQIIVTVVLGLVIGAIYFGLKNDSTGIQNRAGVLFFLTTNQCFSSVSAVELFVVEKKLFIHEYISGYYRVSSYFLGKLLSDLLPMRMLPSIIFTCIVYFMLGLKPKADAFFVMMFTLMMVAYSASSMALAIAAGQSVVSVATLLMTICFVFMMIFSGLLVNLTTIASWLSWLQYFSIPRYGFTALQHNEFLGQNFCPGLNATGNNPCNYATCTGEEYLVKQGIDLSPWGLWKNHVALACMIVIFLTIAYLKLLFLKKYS

Broadly, the AC50 is the midpoint of the concentration-response curve, whichever way the signal moves. Consider `O=C(O)C(F)(F)C(F)(F)C(F)(F)C(F)(F)C(F)(F)F`, for which the compound was called inactive in assay [1], in assay [2], in [3], in assay [4], in assay [5] and in [8]. For the same compound, the call in assay [9], in assay [10], in assay [11], in [12], in assay [13] and in assay [14] was inactive. The compound was classed as inactive in assay [15], in assay [16] and in [18]. The AC50 in assay [6] is 2.34 µM (active); in assay [7], 50 µM (active); in [17], 9.92 µM (active); in assay [19], 9.92 µM (active).
Turning to `O=S(=O)(O)C(F)(F)C(F)(F)C(F)(F)C(F)(F)C(F)(F)C(F)(F)F`, the call in assay [1], in assay [2], in assay [3], in assay [4], in assay [6] and in assay [8] was inactive. Besides, the compound was called inactive in assay [10], in assay [11], in assay [12], in assay [13], in assay [14] and in assay [15]. Moreover, the compound was called inactive in assay [16], in assay [17] and in assay [18]. Besides, the AC50 in assay [5] was 7.16 µM (active); in [7] it was 50 µM (active); in assay [19], 6.58 µM (active).
As to `c1ccc(-c2ccccc2)cc1`, the outcome in [1], in assay [2], in assay [3], in assay [4], in [5] and in assay [6] was inactive. For the same compound, the outcome in assay [7], in assay [8], in assay [10], in [11], in assay [12] and in assay [13] was inactive. The call in assay [14], in [15], in assay [16], in assay [17], in assay [18] and in assay [19] was inactive.

Source of the values: PubChem BioAssay (EPA / NIEHS).
